From PubChem BioAssay
Insulin prom inh: TRM-6 insulin promoter activity inhibition; TRM-6 cells (human fetal islet line), insulin promoter-eGFP reporter, imaging; reporter expression induced with tamoxifen; 130,000 tested, 0.9% active; inhibition, % at 2 µM;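 active = inhibition above the mean plus 3 SD, with well images judged a real hit on visual review, cut at about 60% in these data, passing the limit was not always enough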
S1P3 antag: S1P3 (human) receptor antagonism | CHO S1P3 NFAT-BLA reporter, FRET fluorescence, antagonist mode | AID 485 | inhibition, % at 4.98 µM | 170,000 tested, 0.27% active;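 active = inhibition above the plate cutoff, the mean inhibition of test wells on that plate plus 3 SD, cut at about 28% in these data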;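 also: cells challenged with S1P at its EC80 of 0.8 µM; blue over green emission ratio from cleaved BLA substrate after 4 h stimulation; 0% = S1P-stimulated wells and 100% = unstimulated DMSO-only wells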
S1P4 antag: blocks the human S1P4 receptor | O95977 | S1P4-expressing cells, antagonist mode, reporter read-out | inhibition, % at 4.98 µM | 220,000 tested, 0.26% active; in the data active = inhibition above about 29%;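 also: 0% = wells stimulated with agonist and 100% = vehicle wells without agonist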
Target sequence (O95977 whole entry, looked up): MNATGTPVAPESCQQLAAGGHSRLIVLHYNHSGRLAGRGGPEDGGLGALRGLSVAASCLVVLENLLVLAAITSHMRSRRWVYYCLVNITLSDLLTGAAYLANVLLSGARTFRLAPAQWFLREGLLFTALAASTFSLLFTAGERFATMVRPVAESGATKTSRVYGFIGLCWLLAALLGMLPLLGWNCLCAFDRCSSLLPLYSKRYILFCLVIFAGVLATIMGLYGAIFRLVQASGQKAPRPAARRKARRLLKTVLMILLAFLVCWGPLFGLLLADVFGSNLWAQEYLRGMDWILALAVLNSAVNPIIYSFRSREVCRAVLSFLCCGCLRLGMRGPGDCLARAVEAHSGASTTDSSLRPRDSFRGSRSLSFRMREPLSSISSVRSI
PGE2 EP2 inh: blocks the human prostaglandin E2 receptor EP2 | C6 glioma cells expressing human EP2, cAMP TR-FRET; cells stimulated with saturating PGE2 | 260,000 tested, 0.52% active | inhibition, % at 25 µM | P43116;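 active = percent inhibition above 40 after rounding to a whole number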;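 also: rat C6 glioma host cells with rolipram phosphodiesterase inhibitor present; the protocol text gives 20 µM as final concentration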
Target sequence (P43116 whole entry, looked up): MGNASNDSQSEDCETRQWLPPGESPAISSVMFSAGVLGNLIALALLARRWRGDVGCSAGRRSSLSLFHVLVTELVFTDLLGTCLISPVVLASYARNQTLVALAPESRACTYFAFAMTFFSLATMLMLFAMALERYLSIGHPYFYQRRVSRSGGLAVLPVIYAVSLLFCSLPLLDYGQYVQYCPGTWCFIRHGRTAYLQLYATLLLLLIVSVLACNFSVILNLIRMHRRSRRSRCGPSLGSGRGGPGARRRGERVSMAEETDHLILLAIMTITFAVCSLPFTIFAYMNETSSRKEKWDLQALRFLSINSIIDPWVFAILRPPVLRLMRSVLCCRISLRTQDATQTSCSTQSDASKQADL
EP2 modulator: EP2 receptor (human) modulation; P43116; induction, % at 25 µM; 260,000 tested, 0.83% active; AID 940; EP2-expressing cells, cAMP HTRF FRET, PGE2 co-stimulation;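 active = compounds whose cAMP rise, as percent of the full-agonist control response, exceeds 60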;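 also: rat C6 glioma line stably carrying human EP2 under a CMV promoter; the protocol text gives 20 µM as final concentration; 100% = response of wells given 1 µM PGE2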
S1P4 ag: agonists of human S1P4 receptor. O95977. S1P4-expressing cell line, agonist reporter assay. activation, % at 4.98 µM. 220,000 tested, 0.35% active. AID 1509; in the data active = activation above about 11%;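 also: 0% = DMSO vehicle and 100% = reference agonist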
The depositor's hits bear a star; nt = not tested or not shown; ! = not confirmed by another sample. In the library only some 2.4% were active in any assay of this set; here they are far more common.

SMILES | Insulin prom inh | S1P3 antag | S1P4 antag | PGE2 EP2 inh | EP2 modulator | S1P4 ag
O=C1NC(c2ccccc2)C(C(=O)c2ccco2)=C1O (stereo unspecified) | nt | nt | nt | 11.8 | 6.5 | nt
Cc1ccc2cc(C(c3nnnn3Cc3ccccc3)N3CCCC(C)C3)c(=O)[nH]c2c1C (stereo unspecified) | nt | nt | nt | 11.3 | -28.0 | nt
CCN(CC)S(=O)(=O)c1cc([N+](=O)[O-])ccc1N=Nc1c(O)[nH]c2ccccc12 | 14.3 | -0.9 | -4.0 | 6.2 | 5.4 | -0.5
COc1ccc(NC(=O)CSc2ncnc3sc(C)c(C)c23)c(OC)c1 | nt | nt | nt | 10.2 | -6.8 | nt
Cc1nccn1-c1ccc(C(F)(F)F)cc1[N+](=O)[O-] | 72.7* | -7.0 | -12.2 | 3.2 | 10.4 | 1.1
CC(C(=O)O)n1cnc2ccccc2c1=O (stereo unspecified) | nt | nt | nt | 7.1 | 7.7 | nt
CC(C)C(=O)N1CCc2cc(-c3csc(NC(=O)C4CC4)n3)ccc21 | nt | nt | nt | 8.8 | -122.0 | nt
CCc1nc2ccc(NC(=O)C3Oc4ccccc4O3)cc2[nH]1 | nt | nt | nt | 5.2 | -55.2 | nt
CCOC(=O)C1(C)C=C(Nc2ccccc2)C(=O)N1c1ccccc1 (stereo unspecified) | 71.4* | -0.1 | -28.3 | 6.6 | 61.5* | 1.9
O=C1c2cccc3c([N+](=O)[O-])ccc(c23)C(=O)N1CCc1ccccn1 | nt | -1.9 | -7.9 | 9.9 | -24.0 | -1.6
CC(C)(C)c1cc(C(F)(F)F)nc(SCCCNC(=O)c2ccco2)n1 | -31.0 | 58.7* | -8.0 | 12.6 | 38.6 | -0.2
CS(=O)(=O)N1CCN(c2ccc(NC(=O)c3ccc([N+](=O)[O-])o3)cc2)CC1 | nt | 8.8 | 28.1 | 15.0 | -47.9 | -3.2
O=C1c2ccccc2C(O)(O)[C@@]1(O)[C@]1(O)C(=O)c2ccccc2C1(O)O | nt | nt | nt | 73.2* | -41.3 | nt
CC12CCC(C(=O)N(Cc3ccccc3)Cc3ccccc3)(OC1=O)C2(C)C (stereo unspecified) | -30.8 | nt | 9.9 | 17.9 | 61.2* | 1.2
CCN(CC)C(=O)c1sc2[nH]c(=S)n(-c3ccccc3)c(=O)c2c1C | 10.0 | nt | -2.1 | 9.8 | 60.7* | -2.0
CC(C)(C)c1ccc(C(=O)Nc2cccc([N+](=O)[O-])c2)cc1 | 72.4* | 20.1 | -8.0 | 9.4 | -68.9 | 0.2
Cc1ncccc1-c1cc2cccnc2n1CCCNC(=O)Cc1ccccc1F | nt | nt | nt | 3.7 | -2.5 | nt
O=C(NCCCN1CCN(c2ccccc2F)CC1)Nc1ccccc1[N+](=O)[O-] | 78.4* | -8.0 | -0.3 | 5.2 | -20.9 | -0.2
CCNc1nc(N)c(C(=O)c2ccc(C)cc2)s1 | nt | nt | nt | 8.7 | -10.5 | nt
CCOC(=O)c1cc2sccc2n1Cc1cccc(F)c1 | nt | nt | nt | 9.4 | 85.4* | nt
CC(C)(C)c1ccc(C(=O)Nc2ncn[nH]2)cc1 | nt | -2.4 | -16.5 | 4.4 | -12.1 | -1.0
c1ccc(-c2nc(N3CCCCCC3)c3ccccc3n2)nc1 | nt | 29.3 | -13.9 | 10.4 | 61.0* | 1.7
NS(=O)(=O)c1ccc(N=Nc2c(O)c(C(=O)O)cc3ccccc23)cc1 | nt | 4.0 | 7.0 | 50.2*! | -24.3 | 1.3
Cc1cccc(NC(=S)Nc2ccccc2)n1 | nt | nt | nt | 13.5 | -5.9 | nt
Cc1ccc2nc(NCc3ccccc3)c(C=NCc3cccnc3)c(=O)n2c1 | nt | 10.3 | 5.9 | 6.0 | 48.7 | 0.8
SMILES | Insulin prom inh | S1P3 antag | S1P4 antag | PGE2 EP2 inh | EP2 modulator | S1P4 ag
O=C1c2ccccc2C(=O)N1SC1CCCCC1 | nt | -40.2 | 2.2 | 87.1* | -35.7 | -0.2
O=C(NNc1ccccc1)C(=O)n1ccc2ccccc21 | nt | nt | nt | 14.9 | -15.7 | nt
COc1ccc(CC(=O)NNC(=O)CSc2nnc(Cc3ccc(OC)cc3)n2-c2ccccc2)cc1 | 71.4* | -10.7 | -11.7 | 4.1 | -0.8 | 4.8
O=C(CSc1nnc(NC(=O)Cc2ccc(F)cc2)s1)NCc1ccco1 | 91.7* | -15.7 | 4.0 | 7.5 | -12.2 | 0.3
Brc1cc2c(cc1/C=N/Nc1nc3ccccc3s1)OCO2 | 17.1 | nt | 3.0 | 41.1* | -28.2 | 0.1
Cc1nnsc1C(=O)N1CCC(c2nc3sc4c(c3c(=O)[nH]2)CCCC4)CC1 | nt | nt | nt | nt | -15.0 | nt
O=C(C1CCN(c2nnc(-n3cccc3)s2)CC1)N1CCOCC1 | 100.0* | 5.4 | -5.2 | 9.2 | 26.8 | -1.0
COc1ccccc1CCN=C(N)NS(=O)(=O)c1ccccc1 | nt | 0.1 | -5.1 | 4.2 | 4.3 | 0.5
C[C@@]12CC[C@@H]3[C@H](CCC4=CC(=O)CC[C@]43C)[C@H]1CC[C@H]2C(=O)COS(=O)(=O)c1ccc(Br)cc1 | nt | nt | nt | 43.8* | 17.4 | nt
COc1cccc(NC(=O)N2C3CCC2CC(O)(c2nccn2C)C3)c1 (stereo unspecified) | nt | nt | nt | nt | -22.2 | nt
COc1ccc(CC(=O)N2CCC(c3[nH]ncc3-c3ccncc3)CC2)cc1 | nt | nt | nt | nt | -21.7 | nt
CCn1c(-c2csc3c2CCCC3)n[nH]c1=S | 25.8 | -4.0 | -4.9 | 4.1 | 5.5 | -0.4
CCOc1ccc(S(=O)(=O)NCc2ccncc2)cc1 | 41.7 | nt | -5.4 | 6.3 | -5.8 | -2.3
CCCCN(CCCC)S(=O)(=O)c1c(C)[nH]c(=O)[nH]c1=O | 72.7* | -14.9 | -19.0 | 4.7 | 10.9 | 0.8
COc1cccc(C2=NO[C@@H]3C(=O)N(Cc4ccccc4)C(=O)[C@H]23)c1OC | 20.0 | 10.9 | -15.6 | 6.2 | 6.9 | 1.1
Cc1cnc(NC(=O)c2nn(C)cc2[N+](=O)[O-])s1 | nt | -6.8 | 22.2 | 46.2* | -36.7 | -1.1
COc1ccc(-c2nnn(C3CCN(C(=O)CCc4c(C)noc4C)CC3)n2)cc1 | nt | nt | nt | nt | -25.2 | nt
COc1ccc(-c2nc(NC(=O)c3[nH]c(C)c(C(C)=O)c3C)sc2C)cc1 | 8.3 | 3.8 | -5.5 | 99.8* | -64.2 | -1.7
CCOC(=O)C1(C)C=C(Nc2ccc(OCC)cc2)C(=O)N1c1ccccc1 (stereo unspecified) | nt | 2.0 | -16.6 | 8.6 | 19.0 | 0.8
Cn1c(SCC(=O)N2CCCCC2)nnc1-c1ccc(S(=O)(=O)N2CCCC2)cc1 | nt | nt | nt | 9.5 | -16.8 | nt
CCOCCCNC(=O)C1CCCN(S(=O)(=O)c2ccc(OC)cc2)C1 (stereo unspecified) | nt | nt | nt | 12.1 | 1.5 | nt
Cc1ccc(C)c2[nH]c(=O)c(CN(C(=S)NCc3ccccc3)C3CCCCC3)cc12 | nt | nt | nt | 23.2 | 63.9* | nt
COc1ccc(CCNC(=O)C2CCN(S(=O)(=O)c3c(C)noc3C)CC2)cc1OC | 65.5* | nt | 3.1 | 11.3 | -30.6 | 0.0
CCNC(=S)N(CCN(C)C)Cc1cc2cc(C)c(C)cc2[nH]c1=O | nt | nt | nt | 10.7 | -24.3 | nt
Nc1ccc(-c2nc3ccc(-c4nc5ccccc5o4)cc3[nH]2)cc1 | 21.4 | 18.7 | -5.1 | 73.0* | -36.6 | 1.2
S=c1[nH]nc(C2CCCCC2)n1/N=C/c1ccc(Br)s1 | -17.1 | nt | 4.0 | 7.0 | 63.1* | 0.3
CNC(=O)C(=O)N/N=C/c1ccc(Br)cc1 | 70.6* | -3.4 | 0.4 | 3.2 | 15.3 | 0.2
CCC(C)Nc1nc(-c2cccnc2)nc2ccccc12 (stereo unspecified) | nt | nt | nt | 6.6 | 19.8 | nt
